Compound activity from PubChem.
LYPLA1 inh: LYPLA1 inhibitors, primary screen, counter-screen for PME1 inhibitor project, biochemical, fluorescence polarization, FP-Rh probe ABPP; Acyl-protein thioesterase 1 (Homo sapiens), O75608; recombinant LYPLA1; inhibition, % at 5.9 µM; 320,000 tested, 0.16% active; AID 2174, 2009;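 active = inhibition above the mean of all tested compounds plus 3 SD, set per campaign, cut at about 14% in these data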;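 note: inhibitors block serine hydrolase probe labeling of LYPLA1 so polarization falls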
Target sequence (O75608 whole entry, looked up): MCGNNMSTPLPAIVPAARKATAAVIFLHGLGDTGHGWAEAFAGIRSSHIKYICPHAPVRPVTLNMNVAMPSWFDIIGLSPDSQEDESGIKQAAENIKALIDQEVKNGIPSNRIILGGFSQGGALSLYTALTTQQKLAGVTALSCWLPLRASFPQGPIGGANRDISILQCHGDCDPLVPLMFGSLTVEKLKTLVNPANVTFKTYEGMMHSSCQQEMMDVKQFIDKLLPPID
ZTA counter: ZTA (EBV) inhibition in EBNA-1 counter-screen; inhibition, % at 11 µM; AID 2234; P03206; ZTA-DNA binding, fluorescence polarization; 320,000 tested, 0.15% active; in the data active = inhibition above about 33%
Target sequence (P03206 whole entry, looked up): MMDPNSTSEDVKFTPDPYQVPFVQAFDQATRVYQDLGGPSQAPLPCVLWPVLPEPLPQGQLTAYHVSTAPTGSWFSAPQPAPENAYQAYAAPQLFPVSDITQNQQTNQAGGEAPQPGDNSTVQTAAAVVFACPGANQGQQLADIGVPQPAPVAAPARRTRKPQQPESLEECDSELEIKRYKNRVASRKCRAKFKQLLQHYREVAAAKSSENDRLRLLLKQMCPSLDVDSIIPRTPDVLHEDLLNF
LYPLA2 counter: LYPLA2 inhibitors, primary screen, counter-screen for PME1 inhibitor project, biochemical, fluorescence polarization, FP-Rh probe ABPP | Acyl-protein thioesterase 2 (Homo sapiens), O95372 | recombinant LYPLA2 | inhibition, % at 5.9 µM | 320,000 tested, 0.38% active;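 active = inhibition above the screen-wide mean plus 3 SD, limit set per campaign, cut at about 26% in these data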
LANA-H2A inh: blockers of LANA interaction with H2A/H2B – biochemical, FP readout, HTS, primary screen; Protein LANA1 (Human herpesvirus 8 type P (isolate GK18)), Q9QR71; cell-free LANA-H2A/H2B peptide, fluorescence polarization; inhibition, % (test concentration not listed); 320,000 tested, 0.6% active; in the data active = inhibition mostly above about 10%, no sharp cut-off; inactive = mostly below about 6.7%
EBNA-1 inhibitor: EBNA-1 DNA-binding inhibitors, primary screen, biochemical, fluorescence polarization; 300,000 tested, 0.34% active; inhibition, % at 14.8 µM; in the data active = inhibition above about 28%
Each line names hits and unclear results; the compound was inactive in the other large screens; ! = not active in a repeat. Only some compounds are listed: those with a hit (about 1.4% of all), similar ones and a draw of the others.

Cc1ccc(OCCSc2nc3ccccc3n2CC(=O)O)cc1C	none
CCOc1ccc(N2CC(C(=O)Nc3ccncc3)CC2=O)cc1 (stereo unspecified)	none
COC(=O)CCCC1=CC2=C(c3ccccc3)C(=O)C(C)(OC(=O)C3CCCC3)C(=O)C2=CN1C1CC1 (stereo unspecified)	LANA-H2A inh 59
NC(=O)Cn1ccc(O)c(Cc2ccc(Cl)cc2Cl)c1=O	none
CCOC(=O)N1CCN(C(=O)/C=C/c2ccc(C(C)(C)C)cc2)CC1	LANA-H2A inh 37
Cc1ccc(S(=O)(=O)CCC(=O)OCC(=O)NC(C)c2ccc(F)cc2)cc1 (stereo unspecified)	none (no result: EBNA-1 inhibitor)
O=C(NCCc1ccc(Cl)cc1)c1cnccn1	LANA-H2A inh active
Cc1ccc(C(=O)O)cc1NC(=S)NC(=O)c1ccc(-c2ccc(Cl)cc2)o1	none
COc1ccc(CCNC(=O)C2CC2)cc1OC	none
NC(=O)C1CCN(C(=O)/C(=C/c2ccccc2)NC(=O)c2ccccc2)CC1	none (no result: LYPLA1 inh, ZTA counter, LYPLA2 counter, EBNA-1 inhibitor)
O=C(NCC(=O)N(c1cccnc1)C(C(=O)NC1CCCCC1)c1cccnc1)c1ccco1 (stereo unspecified)	LANA-H2A inh 14
COc1ccc(/C=C2\C(=N)N3N=C(CC(=O)N4CCOCC4)SC3=NC2=O)cc1	none
Cc1ccccc1S(=O)(=O)Oc1cccc2c(O)cccc12	none
CC(=O)c1ccc(NC(=O)N2C3CCC2CC(O)(c2cccnc2)C3)cc1 (stereo unspecified)	LANA-H2A inh 124
Cc1ccc(CS/C(Nc2ccccc2C)=C(\C#N)C(N)=O)c(C)c1	none
CCCCCCCc1c(O)nc(SCC(=O)O)[nH]c1=O	LANA-H2A inh 48.4
COc1cc(C(=O)NNC(=O)NC2CCCCC2)cc(OC)c1OC	LANA-H2A inh 13.6
CC1(c2nnc(Cc3ccccc3)o2)CC(c2ccccc2[N+](=O)[O-])=NO1 (stereo unspecified)	none
Nc1cc(=O)[nH]c(SCC(=O)Nc2ccc(Oc3ccccc3)cc2)n1	LANA-H2A inh 16
COc1ccc(NC(=O)c2ocnc2C)cc1OC	none
COC(=O)C(C(C)C)N1CCc2c(C)nc3c(C#N)cnn3c21 (stereo unspecified)	LANA-H2A inh 60
CN1CCc2c(n(CC(O)CN3CCN(CCO)CC3)c3ccccc23)C1=O (stereo unspecified)	none
CC1CCC(C(C)C)C(OC(=O)Cn2c(-c3ccccc3)[n+](C)c3ccccc32)C1 (stereo unspecified)	LANA-H2A inh 172
O=C(c1ccc2c(=O)n(CC3CCCO3)c(=S)[nH]c2c1)N1CCN(c2ccccc2)CC1 (stereo unspecified)	none
COc1ccc(CNCc2c(O)c(Cl)cc3c(C)c(C)c(=O)oc23)c(OC)c1	none
COc1ccc(NC(=O)CSc2nn3c(=O)c(C)nnc3s2)cc1	LANA-H2A inh 28
COc1ccccc1N1CCN(C2CCCN(C(=O)Cn3cccn3)C2)CC1 (stereo unspecified)	none
c1coc(-c2nc(-c3ccco3)c(-c3ccco3)nc2-c2ccco2)c1	ZTA counter 76, EBNA-1 inhibitor 38
CN(C)CCNC(=O)C(=O)Nc1cc2c3c(c1)CCN3C(=O)CC2	LANA-H2A inh 17
O=C(NCc1ccccc1Cl)C1CCC(CNc2c(N3CCOCC3)c(=O)c2=O)CC1 (stereo unspecified)	none
Cc1ccc(NC(=O)CN2C(=O)S/C(=C\c3cc(C)n(C)c3C)C2=O)cc1	none
CSc1ncccc1C(=O)N1CCCC(CCC(=O)NCc2ccc(F)c(F)c2)C1 (stereo unspecified)	LANA-H2A inh 14
CN1CCN(C(=O)c2cc3c(C(F)(F)F)nn(C)c3s2)CC1	LANA-H2A inh 17
Cc1ccc(/C=C(\C#N)C(=O)N2CCCC2)c(C)c1	none
O=[N+]([O-])c1ccccc1S(=O)(=O)N(CC1CO1)c1ccccc1 (stereo unspecified)	LANA-H2A inh 13
CCOc1ccccc1NC(=O)CSc1nnc(CNC(=O)c2cccs2)o1	none
COc1ccc(-c2cc(C(F)(F)F)n3nc(C(=O)N(C)Cc4ccccc4)cc3n2)cc1OC	LANA-H2A inh 18.2
Cc1noc(C)c1COc1ccccc1C(=O)NNC(=O)C(C)Oc1ccccc1F (stereo unspecified)	none
COc1ccc(CNC(=O)CSc2nc3[nH]ncc3c(=O)n2-c2ccccc2Br)cc1	none
Cc1ccc(NC(=O)COc2cccc(Oc3ccccc3)c2)cc1S(=O)(=O)N1CCOCC1	none (no result: EBNA-1 inhibitor)
COc1ccc(NC(=O)COC(=O)C23CC4CC(CC(Cl)(C4)C2)C3)c(OC)c1	LANA-H2A inh 171
C#C[C@]1(O)CC[C@H]2[C@@H]3CCc4cc(O)ccc4[C@H]3CC[C@@]21C	none
COc1ccc(NS(=O)(=O)c2ccc(O)c(NC(=O)c3ccc(S(=O)(=O)N4CCCC4)cc3)c2)cc1	none
CC(=O)c1ccccc1C(=O)N1CCC(n2nccc2NC(=O)C2CC2)CC1	none (no result: LYPLA1 inh, ZTA counter, LYPLA2 counter, EBNA-1 inhibitor)
Cc1c(C(=O)OCCOc2ccccc2)[nH]c2c1C(=O)CCC2	none
COc1ccccc1NC(=O)c1ccc(S(=O)(=O)N(C)c2ccccc2OC)cc1	none (no result: LYPLA1 inh, ZTA counter, LYPLA2 counter, EBNA-1 inhibitor)
CCOc1ccc(N(CC(=O)NC2CCCCC2)C(=O)CNC(=O)c2ccco2)cc1	LANA-H2A inh 26
CC(=O)NCCCCCCNC(C)=O	LANA-H2A inh 30.6!
Cn1cccc1/C=C1\SC(=S)N(NC(=O)c2ccccc2)C1=O	LANA-H2A inh active
COc1ccccc1NC(=O)c1cc2ccccc2o/c1=N\O	EBNA-1 inhibitor 42.1
OCc1ccc2c(c1)c(-c1ccc3c(c1)OCCO3)c(-c1ccccc1)n2-c1ccccc1	none (no result: EBNA-1 inhibitor)
COc1ccc(C(=O)Nc2ccnn2C2CCN(CC3CC=CCC3)CC2)cc1 (stereo unspecified)	LANA-H2A inh 16 (no result: LYPLA1 inh, ZTA counter, LYPLA2 counter, EBNA-1 inhibitor)
O=C(NC1CCCCC1)NC1(C(=O)N2CCN3CCCC3C2)CCCCC1 (stereo unspecified)	LANA-H2A inh 29
CCC(/C=C1\Sc2ccc(OC)cc2N1CC)=C\c1sc2ccc(OC)cc2[n+]1CCCS(=O)(=O)[O-]	ZTA counter 104, EBNA-1 inhibitor 56
CCOc1ccc(NC(=S)N(CCOC)C2CCN(C(C)C)CC2)cc1	none
Cc1ccc(C)c(N2CCN(C(=O)c3ccc(CSc4nc5ccncc5[nH]4)cc3)CC2)c1	none
CCN(C(=O)CN1C(=O)COc2ccc(S(=O)(=O)N3CCCCCC3)cc21)c1cccc(C)c1	none
Cc1cccnc1Nc1nc(-c2ccccc2)cs1	LANA-H2A inh 23
Cn1c(=O)[nH]c(=O)c2c1nc(Br)n2CCCO	LANA-H2A inh 4.4
